From PubChem BioAssay (NCI)
The panel holds about 79,000 compounds, 15% with a hit somewhere; the sample as a whole holds those more often. Active and inactive are the calls of the source. Rule as the data show it: active = growth inhibition above about 70%; inactive = the rest.

Assays:
[1] = NCI Yeast Anticancer Drug Screen. Data for the rad52 strain (AID 147);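 also: 0% = growth of vehicle-treated control cultures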; conditions: S. cerevisiae rad52 mutant growth inhibition, hits give high values
How it was run: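 Growth of repair-deficient yeast cells was compared between compound-treated and vehicle-treated cultures to give percent inhibition.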

[2] = NCI Yeast Anticancer Drug Screen. Data for the wt1 strain (AID 149);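 also: 0% = growth of vehicle-treated wt1 cultures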; conditions: S. cerevisiae wt1 strain (SPY 50644) growth inhibition, hits give high values
How it was run: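 Yeast wt1 strain exposed to compounds; growth inhibition measured relative to vehicle-treated controls.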

[3] = NCI Yeast Anticancer Drug Screen. Data for the rad50EPP+ strain (AID 151);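 also: 0% = growth of vehicle-treated control cultures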; conditions: S. cerevisiae rad50 mutant strain, hits give high values
How it was run: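 Measured: growth inhibition of rad50EPP+ yeast. Reference: vehicle-treated controls. Screen uses strains with defined genetic alterations in DNA damage repair or cell cycle control.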

[4] = NCI Yeast Anticancer Drug Screen. Data for the mgt1 strain (AID 153); conditions: S. cerevisiae mgt1 mutant growth inhibition, hits give high values
How it was run: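 Compounds were applied to mgt1 mutant yeast, and growth was then compared against vehicle-treated control cultures to give percent inhibition.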

[5] = NCI Yeast Anticancer Drug Screen. Data for the rad50 strain (AID 155);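 also: 0% = growth of vehicle-only cultures of the same strain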; conditions: S. cerevisiae rad50 strain growth inhibition, hits give high values
How it was run: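 Yeast carrying a defined DNA repair defect were exposed to test compounds, and growth was compared with vehicle-treated controls to give percent inhibition.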

[6] = NCI Yeast Anticancer Drug Screen. Data for the mec2-1 strain (AID 157); conditions: S. cerevisiae mec2-1 strain, hits give high values
How it was run: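 Compounds were applied to mec2-1 yeast cells. Their growth was then compared with that of vehicle-treated cultures to give growth inhibition.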

[7] = NCI Yeast Anticancer Drug Screen. Data for the rad14 strain (AID 159);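 also: 0% = growth of vehicle-treated control cultures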; conditions: S. cerevisiae rad14 strain growth inhibition, hits give high values
How it was run: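 Yeast cells carrying a defined DNA-repair defect were exposed to compounds, and growth inhibition was calculated relative to vehicle-treated control cultures.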

[8] = NCI Yeast Anticancer Drug Screen. Data for the CLN2oe strain (AID 163);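 also: 0% = growth of vehicle-only control cultures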; conditions: S. cerevisiae CLN2oe strain, hits give high values
How it was run: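 Cells of an engineered yeast line with disturbed cell-cycle regulation are treated with compound. Inhibition of growth is then calculated relative to the vehicle-treated reference.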

[9] = NCI Yeast Anticancer Drug Screen. Data for the cln2 rad14 strain (AID 165);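 also: 0% = growth equal to vehicle treated cultures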; conditions: S. cerevisiae cln2 rad14 strain, hits give high values
How it was run: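 Strain: cln2 rad14 yeast, altered in cell cycle control and DNA damage repair. Read-out: growth inhibition vs vehicle.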

[10] = NCI Yeast Anticancer Drug Screen. Data for the bub3 strain (AID 167); conditions: S. cerevisiae bub3 mutant strain, hits give high values
How it was run: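 Compounds were applied to a genetically altered yeast strain carrying a cell-cycle control defect. Growth inhibition was scored against vehicle-treated controls.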

[11] = NCI Yeast Anticancer Drug Screen. Data for the wt2 strain (AID 169);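 also: 0% = growth of vehicle-treated yeast cultures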; conditions: S. cerevisiae wt2 strain growth inhibition, hits give high values
How it was run: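 Growth of compound-treated yeast is measured and expressed as inhibition relative to vehicle-only controls.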

[12] = NCI Yeast Anticancer Drug Screen. Data for the mlh1 strain (AID 171);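 also: 0% = growth of vehicle-treated control cultures of the same strain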; conditions: S. cerevisiae mlh1 strain growth inhibition, hits give high values
How it was run: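 Test agents were incubated with yeast bearing a defined DNA damage repair or cell cycle control alteration; values are growth inhibition normalised to vehicle-treated cultures.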

[13] = NCI Yeast Anticancer Drug Screen. Data for the sgs1 strain (AID 173);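 also: 0% = growth of vehicle-only control cultures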; conditions: S. cerevisiae sgs1 mutant, hits give high values
How it was run: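 Strain with an altered DNA repair or cell cycle pathway exposed to compound. Growth then measured. Value = inhibition versus vehicle control.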

[14] = NCI Yeast Anticancer Drug Screen. Data for the mlh1 rad18 strain (AID 175); conditions: S. cerevisiae mlh1 rad18 strain growth inhibition, hits give high values
How it was run: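 A repair-deficient yeast strain is exposed to test compound, and growth is scored relative to vehicle-treated controls.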

[15] = NCI Yeast Anticancer Drug Screen. Data for the rad18 strain (AID 177); conditions: S. cerevisiae rad18 mutant growth inhibition, hits give high values
How it was run: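 DNA-repair-defective yeast; compound treatment; growth inhibition scored against vehicle.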

[16] = NCI Yeast Anticancer Drug Screen. Data for the sgs1 mgt1 strain (AID 161);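 also: 0% = growth of cultures given vehicle only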; conditions: S. cerevisiae sgs1 mgt1 strain, hits give high values
How it was run: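 Percent growth inhibition was derived by comparing compound-exposed mutant yeast with vehicle-exposed cultures. The strain carries alterations in DNA damage repair.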

[17] = at 5.0 µM (retest, dose inferred, filed as 0.5)
[18] = at 50.0 µM (retest, dose inferred, filed as 5.0)

Measured: growth inhibition

C[C@]12CCC3[C@@H](CC[C@@H]4c5nonc5CC[C@]34C)C1CCC2=O (stereo partly drawn)
inactive: [1]; at 1.2 µM 13% | [1]; at 3.7 µM 22% | [1]; at 11.0 µM 52% | [2]; at 1.2 µM 0% | [2]; at 3.7 µM -1% | [2]; at 11.0 µM 8% | [2]; at 33.0 µM 38% | [2]; at 100.0 µM 65% | [3]; at 1.2 µM 4% | [3]; at 3.7 µM 7% | [3]; at 11.0 µM 16% | [3]; at 33.0 µM 29% | [3]; at 100.0 µM 24% | [4]; at 1.2 µM 20% | [4]; at 3.7 µM 29% | [4]; at 11.0 µM 52% | [5]; at 1.2 µM 14% | [5]; at 3.7 µM 18% | [5]; [17] 27% | [5]; at 11.0 µM 65% | [5]; [18] 67% | [6]; at 1.2 µM 6% | [6]; at 3.7 µM 3% | [6]; [17] 15% | [6]; at 11.0 µM 29% | [6]; at 33.0 µM 54% | [6]; [18] -11% | [6]; at 50.0 µM 47.6% | [7]; at 1.2 µM 40% | [7]; at 3.7 µM 40% | [7]; at 11.0 µM 55% | [8]; at 1.2 µM 38% | [8]; at 3.7 µM 41% | [8]; at 11.0 µM 48% | [8]; at 33.0 µM 47% | [8]; at 100.0 µM 51% | [9]; [17] 39% | [9]; [18] 54% | [9]; at 50.0 µM 67.7% | [10]; at 1.2 µM 16% | [10]; at 3.7 µM 19% | [10]; [17] -11% | [10]; at 11.0 µM 38% | [10]; at 33.0 µM 61% | [10]; [18] 59% | [11]; at 1.2 µM 3% | [11]; at 3.7 µM 2% | [11]; at 11.0 µM 32% | [12]; at 1.2 µM 8% | [12]; at 3.7 µM 11% | [12]; at 11.0 µM 29% | [13]; at 1.2 µM 19% | [13]; at 3.7 µM 26% | [13]; at 11.0 µM 66% | [14]; [17] 37% | [14]; [18] 63% | [15]; at 1.2 µM 24% | [15]; at 3.7 µM 22% | [15]; at 11.0 µM 50%
active: [1]; at 33.0 µM 82% | [1]; at 100.0 µM 85% | [4]; at 33.0 µM 84% | [4]; at 100.0 µM 90% | [5]; at 33.0 µM 80% | [5]; at 50.0 µM 87.3% | [5]; at 100.0 µM 87% | [6]; at 100.0 µM 79% | [7]; at 33.0 µM 87% | [7]; at 100.0 µM 90% | [10]; at 50.0 µM 78.2% | [10]; at 100.0 µM 72% | [11]; at 33.0 µM 83% | [11]; at 100.0 µM 83% | [12]; at 33.0 µM 80% | [12]; at 100.0 µM 86% | [13]; at 33.0 µM 92% | [13]; at 100.0 µM 93% | [14]; at 50.0 µM 80.8% | [15]; at 33.0 µM 78% | [15]; at 100.0 µM 83%

COC(=O)C1c2cc3c(c(O)c2C(O)CC1(C)O)C(=O)c1c(O)cc2c(c1C3=O)OC1OC2(C)C(O)C(N(C)C)C1O (stereo not drawn)
inactive: [1]; at 1.2 µM 0% | [1]; at 3.7 µM 16% | [1]; at 11.0 µM 50% | [2]; at 1.2 µM 2% | [2]; at 3.7 µM 1% | [2]; at 11.0 µM 17% | [2]; at 33.0 µM 34% | [4]; at 1.2 µM -7% | [4]; at 3.7 µM 9% | [4]; at 11.0 µM 14% | [4]; at 33.0 µM 52% | [5]; at 1.2 µM 1% | [5]; at 3.7 µM 37% | [5]; [17] 24% | [5]; [18] 64% | [6]; at 1.2 µM -3% | [6]; at 3.7 µM 3% | [6]; [17] 12% | [6]; at 11.0 µM 37% | [7]; at 1.2 µM 0% | [7]; at 3.7 µM 16% | [16]; [17] -3% | [16]; [18] 15% | [8]; at 1.2 µM -7% | [8]; at 3.7 µM 1% | [8]; at 11.0 µM 31% | [9]; [17] 27% | [10]; at 1.2 µM -4% | [10]; at 3.7 µM 3% | [10]; [17] -26% | [10]; at 11.0 µM 55% | [11]; at 1.2 µM 0% | [11]; at 3.7 µM 5% | [11]; at 11.0 µM 28% | [12]; at 1.2 µM -4% | [12]; at 3.7 µM 18% | [14]; [17] 9% | [15]; at 1.2 µM 1% | [15]; at 3.7 µM 13%
active: [1]; at 33.0 µM 85% | [1]; at 100.0 µM 93% | [2]; at 100.0 µM 75% | [4]; at 100.0 µM 95% | [5]; at 11.0 µM 86% | [5]; at 33.0 µM 94% | [5]; at 50.0 µM 98% | [5]; at 100.0 µM 93% | [6]; at 33.0 µM 96% | [6]; [18] 92% | [6]; at 50.0 µM 95.3% | [6]; at 100.0 µM 94% | [7]; at 11.0 µM 79% | [7]; at 33.0 µM 97% | [7]; at 100.0 µM 92% | [16]; at 50.0 µM 98% | [8]; at 33.0 µM 73% | [8]; at 100.0 µM 89% | [9]; [18] 85% | [9]; at 50.0 µM 78.2% | [10]; at 33.0 µM 95% | [10]; [18] 97% | [10]; at 50.0 µM 90.9% | [10]; at 100.0 µM 93% | [11]; at 33.0 µM 80% | [11]; at 100.0 µM 93% | [12]; at 11.0 µM 70% | [12]; at 33.0 µM 96% | [12]; at 100.0 µM 94% | [14]; [18] 98% | [14]; at 50.0 µM 95.2% | [15]; at 11.0 µM 75% | [15]; at 33.0 µM 94% | [15]; at 100.0 µM 91%
